According to paper PMC5913336, “True equilibrium measurement of transcription factor-DNA binding affinities using automated polarization microscopy”:

Tests used:
Experiment in all cases: FP; 33 mM phosphate pH 7.0, 90 mM NaCl, 0.01% Tween 20, 0.1 mM DTT, 0.5% agarose; room temperature
Oc = Oc (Drosophila melanogaster, UniProt P22810 52-141); settings: tags: N-GST (pGEX-6P-1, kept); dsDNA, one strand shown
Gt = biological target: T1, Gt (Drosophila melanogaster, UniProt P39572 369-448); settings: tags: N-GST (pGEX-6P-1, kept); chain copies: 2; dsDNA, one strand shown
T1 sequence: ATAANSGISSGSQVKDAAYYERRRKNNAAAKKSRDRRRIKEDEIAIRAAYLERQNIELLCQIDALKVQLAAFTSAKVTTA

Slp1-FL = biological target: T2, Slp1-FL (Drosophila melanogaster, UniProt P32030); settings: tags: N-GST (pGEX-6P-1, kept); dsDNA, one strand shown
T2 sequence: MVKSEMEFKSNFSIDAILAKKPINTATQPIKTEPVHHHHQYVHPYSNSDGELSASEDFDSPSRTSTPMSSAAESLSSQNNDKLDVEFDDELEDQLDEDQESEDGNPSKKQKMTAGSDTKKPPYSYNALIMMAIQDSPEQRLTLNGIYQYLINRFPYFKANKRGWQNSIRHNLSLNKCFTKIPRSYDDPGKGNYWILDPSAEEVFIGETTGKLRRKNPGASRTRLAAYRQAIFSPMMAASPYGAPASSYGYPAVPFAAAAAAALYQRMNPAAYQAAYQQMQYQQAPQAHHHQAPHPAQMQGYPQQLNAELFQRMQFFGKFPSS

Ttk-PF = Ttk-PF (Drosophila melanogaster, UniProt P17789 499-564); settings: dsDNA, one strand shown
Cic = Cic (Drosophila melanogaster, UniProt Q9U1H0 483-565); settings: tags: N-GST (pGEX-6P-1, kept); dsDNA, one strand shown

Oc, sequence (P22810 52-141): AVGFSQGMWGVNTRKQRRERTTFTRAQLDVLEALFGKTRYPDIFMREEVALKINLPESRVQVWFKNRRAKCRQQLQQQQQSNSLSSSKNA

For AGTTAATCCCCC, the binding signal (Oc) was 1.11 Kd / Kd of best base at the position.

CGTTAATCCCCT was tested, and the binding signal (Oc) was 2.09 Kd / Kd of best base at the position.

In the case of AGTTAATCACCT, the binding signal (Oc) is reported as 7.07 Kd / Kd of best base at the position.

In the case of AGTTAATCCCAT, the binding signal (Oc) is reported as 1.11 Kd / Kd of best base at the position.

AGTTCATCCCCT was tested, and the binding signal (Oc) was 177 Kd / Kd of best base at the position.

In the case of ATTACGCAACC, the binding signal (Gt) is reported as 4.03 Kd / Kd of best base at the position.

For ATTACGTAACG, the binding signal (Gt) was 3.4 Kd / Kd of best base at the position.

ATTACGTAAGC was tested, and the binding signal (Gt) was 3.37 Kd / Kd of best base at the position.

With ATTCCGTAACC the binding signal (Gt) was 1830 Kd / Kd of best base at the position.

With ATTACGTAAAC the binding signal (Gt) was 10.5 Kd / Kd of best base at the position.

ATTACGGAACC was tested, and the binding signal (Gt) was 460 Kd / Kd of best base at the position.

With AATACGTAACC the binding signal (Gt) was 113 Kd / Kd of best base at the position.

ATTACGAAACC was tested, and the binding signal (Gt) was 316 Kd / Kd of best base at the position.

ATGACGTAACC was tested, and the binding signal (Gt) was 3.59 Kd / Kd of best base at the position.

ATTACGTTACC was tested, and the binding signal (Gt) was 518 Kd / Kd of best base at the position.

ACGTGTCTACACTTA was tested, and the binding signal (Slp1-FL) was 22.3 Kd / Kd of best base at the position.

In the case of ATTACGTACCC, the binding signal (Gt) is reported as 1620 Kd / Kd of best base at the position.

With GTTACGTAACC the binding signal (Gt) was 1.09 Kd / Kd of best base at the position.

ATTAAGTAACC was tested, and the binding signal (Gt) was 133 Kd / Kd of best base at the position.

For ATAACGTAACC, the binding signal (Gt) was 174 Kd / Kd of best base at the position.

ATTACGTAACA was tested, and the binding signal (Gt) was 2.19 Kd / Kd of best base at the position.

With ACTACGTAACC the binding signal (Gt) was 121 Kd / Kd of best base at the position.

In the case of ATTGCGTAACC, the binding signal (Gt) is reported as 3.54 Kd / Kd of best base at the position.

In the case of ATTACGTCACC, the binding signal (Gt) is reported as 5.02 Kd / Kd of best base at the position.

AGTACGTAACC was tested, and the binding signal (Gt) was 155 Kd / Kd of best base at the position.

In the case of ATTACGTAATC, the binding signal (Gt) is reported as 1.58 Kd / Kd of best base at the position.

In the case of ACGTGTTAACACTTA, the binding signal (Slp1-FL) is reported as 14 Kd / Kd of best base at the position.

For ACTTGTTTACACTTA, the binding signal (Slp1-FL) was 1.09 Kd / Kd of best base at the position.

CTTACGTAACC was tested, and the binding signal (Gt) was 2.33 Kd / Kd of best base at the position.

With TCGCAAGGATAAC the binding signal (Ttk-PF) was > 208 Kd / Kd of best base at the position.

With ATTACATAACC the binding signal (Gt) was 3.03 Kd / Kd of best base at the position.

ATTAGGTAACC was tested, and the binding signal (Gt) was 56.6 Kd / Kd of best base at the position.

For ATTTCGTAACC, the binding signal (Gt) was 177 Kd / Kd of best base at the position.

In the case of ATTACTTAACC, the binding signal (Gt) is reported as 567 Kd / Kd of best base at the position.

In the case of TTTACGTAACC, the binding signal (Gt) is reported as 6.92 Kd / Kd of best base at the position.

In the case of ATTATGTAACC, the binding signal (Gt) is reported as 3.81 Kd / Kd of best base at the position.

With ATTACCTAACC the binding signal (Gt) was 45.8 Kd / Kd of best base at the position.

For ATTACGTAGCC, the binding signal (Gt) was 1020 Kd / Kd of best base at the position.

With ATCACGTAACC the binding signal (Gt) was 40.1 Kd / Kd of best base at the position.

In the case of ATTACGTGACC, the binding signal (Gt) is reported as 18.9 Kd / Kd of best base at the position.

With ACGTGTTTACATTTA the binding signal (Slp1-FL) was 1.28 Kd / Kd of best base at the position.

In the case of ATTACGTATCC, the binding signal (Gt) is reported as 549 Kd / Kd of best base at the position.

ATTACGTAACT was tested, and the binding signal (Gt) was 4.28 Kd / Kd of best base at the position.

ATTACGTAACC gave a Kd (Gt) of roughly 0.9 nM.

In the case of CGTTGAATGGCGT, the binding signal (Cic) is reported as 2 Kd / Kd of best base at the position.
